Test results as given in PubChem BioAssay AID800 (PCMD, 2007).
About 650 (0.3%) of roughly 220,000 compounds were called active. Many of the other results were omitted from the sample, so actives are more common in it than they were. Values without a mark were called inactive. Cut-off read from the data, not from the text of the source: active = inhibition above about 40%; inactive = the rest.

What follows are compounds tested against Coagulation factor XII (Homo sapiens) (UniProt P00748) (assay: coagulation factor XIIa activity inhibition – biochemical, 1536-well, primary screen (AID 800;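 note: 0% = enzyme with no compound and 100% = blank without enzyme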)). Conditions: purified FXIIa, Boc-QGR-AMC fluorogenic substrate, 2 h; at 5 µM; active compounds read high.
Coagulation factor XII (Homo sapiens), sequence (P00748 20-372 limits assumed): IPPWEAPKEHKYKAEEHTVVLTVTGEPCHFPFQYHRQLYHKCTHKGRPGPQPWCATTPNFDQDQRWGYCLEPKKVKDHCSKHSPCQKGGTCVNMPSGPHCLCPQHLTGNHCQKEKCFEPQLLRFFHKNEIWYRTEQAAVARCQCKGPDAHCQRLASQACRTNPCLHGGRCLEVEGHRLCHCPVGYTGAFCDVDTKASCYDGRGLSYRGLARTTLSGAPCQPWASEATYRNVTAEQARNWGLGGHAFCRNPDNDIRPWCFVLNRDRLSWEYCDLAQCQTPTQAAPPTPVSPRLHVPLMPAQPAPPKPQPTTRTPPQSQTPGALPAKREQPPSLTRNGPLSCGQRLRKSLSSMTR
Coagulation factor XII (Homo sapiens), sequence (P00748 373-615 limits assumed): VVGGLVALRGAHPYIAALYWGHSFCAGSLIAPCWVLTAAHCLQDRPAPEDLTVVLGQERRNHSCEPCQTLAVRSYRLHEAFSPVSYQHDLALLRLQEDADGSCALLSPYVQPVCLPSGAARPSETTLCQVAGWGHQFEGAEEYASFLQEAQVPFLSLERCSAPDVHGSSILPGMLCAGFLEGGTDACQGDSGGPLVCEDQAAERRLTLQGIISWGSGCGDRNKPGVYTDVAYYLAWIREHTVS

SMILES | inhibition
CNC(=O)c1cccc2nc3ccccc3nc12 | 6.68%
CSCC[C@H](NC(=O)CCCn1nnc2ccccc2c1=O)C(=O)O | 4.87%
COCCCn1c(-c2cccs2)nc2nc3ccccc3nc21 | -19.8%
CC(C)(C)CN1C(=O)C(=O)NC[C@H]1Cc1cccc2ccccc12 | 4.1%
CC(C)(C)c1cc(C(=O)N/N=C/c2ccc([N+](=O)[O-])s2)n[nH]1 | 7.22%
Cc1cc(C)c(NC(=O)CN2C(=O)NC(Cc3ccccc3)C2=O)c(C)c1 (configuration not stated) | 0.73%
CCCCCCNS(=O)(=O)c1ccccc1Br | 9.21%
C/C(=N/NC(=O)CC(=O)N/N=C(\C)c1ccc([N+](=O)[O-])cc1)c1ccc([N+](=O)[O-])cc1 | 6.83%
Cc1cc(C)cc(OCC(=O)O/N=C(\N)Cc2ccc([N+](=O)[O-])cc2)c1 | 0.85%
O=C1NNC(c2ccccc2)=N/C1=C\c1ccc(Cl)cc1 | 0.78%
COc1ccc(CCNC(=O)Cn2c(=O)n(CC3CCCO3)c(=O)c3ccccc32)cc1OC (configuration not stated) | -8.44%
CSCC[C@H](NC(=O)NC1CCCC1)C(=O)O | 0.35%
CC1CC(C)(C)n2c(O)c(N=NC(N)=S)c3cccc1c32 (configuration not stated) | 30.2%
CCN1CC(CN(C)Cc2nc(-c3ccc(Cl)cc3)no2)CC1=O (configuration not stated) | 7.51%
CCOC(=O)c1cnc(COc2ccccc2Cl)[nH]c1=O | 3.67%
Cc1cc(NC(=O)c2cccc(N3C(=O)CCC3=O)c2)no1 | 16.7%
CCC/C(C)=N\Nc1nc2c(c(=O)n(C)c(=O)n2C)n1C | 5.02%
O=C(Nc1ccc(N2CCN(C(=O)c3ccccc3)CC2)c(Cl)c1)c1ncn[nH]1 | 7.54%
C/C(=N/Nc1nc(-c2ccccc2)c(CC(=O)O)s1)c1ccccc1 | 10.1%
Cn1c(S(=O)(=O)O)nc2ccccc21 | -0.32%
Nc1nc(Sc2ncccc2[N+](=O)[O-])n[nH]1 | 7.38%
Cc1ccc(-n2ncc3c(=O)[nH]cnc32)c(C)c1 | 54% (active)
CCOC(=O)c1cc(C)nc(S(C)(=O)=O)c1C#N | 2.84%
O=C(Nc1nnc(Cc2ccc(Cl)cc2)s1)c1ccncc1 | 2.31%
Cc1onc(-c2ccc(Cl)cc2)c1-c1ccnn1S(=O)(=O)c1ccc(Cl)cc1 | 3.87%
COCc1cc(=O)[nH]c(-c2ccc(C(F)(F)F)cc2)n1 | 8.57%
O=C(Cn1cnc2cc([N+](=O)[O-])ccc2c1=O)NC(=O)NCc1ccccc1 | 1.31%
